Results from PubChem BioAssay AID1053188 (Broad Institute, 2014).
Where “and” joins values, the source holds several entries; their conditions need not be identical. Identical values can stand only once. Screen size: about 83,000 compounds; about 780 (0.94%) were called active.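 Rule for the calls: active = mean inhibition of at least 50% with a set share of replicates also reaching that level; inconclusive = no clear call, values can overlap the other calls; inactive = the rest.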 The full list was thinned out, with actives kept by preference. Where a structure was tested more than once in an assay, its records may differ in their call.

Experiment: inhibitors of CD40-induced NF-kB signaling, primary screen, BL2 cells, luciferase reporter, single point (AID 1053188);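 note: 0% = neutral control wells and 100% = IKK inhibitor VII at 50 µM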
Conditions: CD40L-induced, 4 h, stronger effect = higher value; at 10 µM unless noted

| Compound | inhibition |
| --- | --- |
| Cc1ccc(S(=O)(=O)Nc2ccc3c(c2)C(=O)N([C@@H](C)CO)C[C@@H](C)[C@H](CN(C)C(=O)Nc2cccc4ccccc24)OCCCC[C@H](C)O3)cc1 | 9.18% (inactive) |
| CC(C)NC(=O)N(C)C[C@H]1Oc2ccc(NS(C)(=O)=O)cc2C(=O)N(C)C[C@@H]1C | 0.384% (inactive) |
| Cc1ccc(S(=O)(=O)N(C)CC(=O)NCCc2c[nH]c3ccccc23)cc1 | 12.5% (inactive) |
| O=C(Nc1ccc([N+](=O)[O-])cc1)OCCc1ccccn1 | -49.3% (inactive) |
| Cc1ccc(CNC(=O)COC(=O)C2CCC2)cc1 | -4.82% (inactive) |
| C/C=C/c1cccc(-c2nc(C(=O)NCCN3CCCC3)cc3c2[C@@H](CCO)N([S@](=O)C(C)(C)C)C3)c1 | -2.95% (inactive) |
| O=C(COC(=O)c1ccncc1)Nc1ccc2c(c1)OCO2 | -1.31% (inactive) |
| CCCNC(=O)c1ccc(Cl)c(Cl)c1 | 0.458% (inactive) |
| Cc1cccc(-n2c(=O)c3c(C)c(C)sc3n(CC(N)=O)c2=O)c1 | 0.549% (inactive) |
| CCOc1ccc(S(=O)(=O)NCCC(=O)N2CCCCCCC2)cc1 | 7.35% (inactive) |
| CC(C)N(C(=O)CN1CCN(S(=O)(=O)c2ccc(Br)s2)CC1)C(C)C | 3.09% (inactive) |
| Cc1cc(C(=O)COC(=O)C2CC2)c(C)n1-c1ccc(F)cc1 | 79.9% (active) |
| CCCC#Cc1ccc([C@@H]2[C@@H](C#N)N(C(=O)C3CCCC3)[C@@H]2CO)cc1 | 4.81% (inactive) |
| NC(c1ccccc1)c1csc(NC(=O)Nc2cccc(C(F)(F)F)c2)n1 (stereo not drawn) | 75% (active) |
| O=C(C1CCOCC1)N1CC(=O)N2[C@H](CO)[C@@H](c3ccc(C#CC4CCCC4)cc3)[C@H]2C1 | -2.24% (inactive) |
| O=C(CSc1ccccc1)Nc1cccc(S(=O)(=O)N2CCCCC2)c1 | -2.87% (inactive) |
| C[C@@H]1CN([C@@H](C)CO)C(=O)c2cc(C#CCc3ccccc3)cnc2O[C@@H]1CN(C)C(=O)C1CCOCC1 | 65% [at 25 µM] (active) |
| CN1CCC(N(C)C(=O)c2ccc(Cl)c(S(=O)(=O)Nc3ccc(Cl)cc3)c2)CC1 | -2.41% (inactive) |
| CC(=O)Nc1cccc(C(=O)OCC(=O)NCc2cc(C)c(O)c(C)c2)c1 | -53.4% (inactive) |
| CSc1ncccc1C(=O)NC1CCCCCC1 | 3.02% (inactive) |
| O=C1COc2c1ccc(O)c2O | 12.2% (inactive) |
| Cc1onc(-c2ccccc2)c1-c1nnc(COC(=O)c2ccc(N(C)C)cc2)o1 | 27.4% (inactive) |
| N#C[C@@H]1[C@H](c2ccccc2)[C@H](CO)N1C(=O)CN1CCOCC1 | -6.4% [at 25 µM] (inactive) |
| O=C(Nc1ccc(N2CCOCC2)cc1)c1cccc(S(=O)(=O)N2CCOCC2)c1 | 14.5% (inactive) |
| CC(=O)c1c(C)[nH]c(C(=O)OCC(=O)Nc2c(C)n(C)n(-c3ccccc3)c2=O)c1C | 6.04% (inactive) |
| Cn1cnc(S(=O)(=O)N2C[C@@H]3N[C@H](C2)C3c2ccc(/C=C/c3ccccc3)cc2)c1 (stereo partly drawn) | -5.55% (inactive) and 3.57% (inactive) |

| Compound | inhibition |
| --- | --- |
| CC(C)C#Cc1ccc([C@@H]2[C@@H](C#N)N(C(=O)C3CC3)[C@@H]2CO)cc1 | 3.05% [at 25 µM] (inactive) |
| CS(=O)(=O)N1[C@@H](C#N)[C@H](c2ccc(C#CC3CCCCC3)cc2)[C@@H]1CO | -1.7% (inactive) |
| O=C(CCCCCCCC(=O)N1CCCCC1)N1CCCCC1 | -9.37% (inactive) |
| N#C[C@H]1N[C@H](CO)[C@@H]1c1ccc(C#Cc2ccccc2F)cc1 | -56.4% [at 25 µM] (inactive) |
| O=C(Nc1ccccc1)Nc1nc2ccccc2s1 | -102% (inactive) |
| Cc1cccn2c(CNCC(C)Oc3cccnc3)c(C(=O)N3CCOCC3)nc12 (stereo not drawn) | 9.25% (inactive) |
| CCc1ccc(C(=O)C(C)OC(=O)CN2C(=O)NC3(CCCC3)C2=O)cc1 (stereo not drawn) | -8.47% (inactive) |
| O=C(Oc1ccc(-c2nc(-c3ccccn3)no2)cc1)c1ccccc1 | 49.6% (active) |
| NC(c1csc(NC(=O)Nc2cccc(C(F)(F)F)c2)n1)C1CCCCC1 (stereo not drawn) | 76.7% (active) |
| Cc1ccc(S(=O)(=O)c2ccc(Oc3ccccc3)cc2)cc1 | 1.57% (inactive) |
| CC(NC(=O)c1ccccc1)C(=O)Nc1ccccc1 (stereo not drawn) | 3.04% (inactive) |
| COC(=O)Cc1c(-c2[nH]c3ccccc3c2CC(=O)OC)[nH]c2ccccc12 | -13.2% (inactive) |
| O=C(Nc1ccc2c(c1)OCCO2)C1CCCC1 | 97.3% (active) |
| CS(=O)(=O)Nc1ccc2c(c1)[C@H]1C[C@@H](CC(=O)NCCc3ccccc3)O[C@@H](CO)[C@H]1O2 | -1.64% [at 25 µM] (inactive) |
| O=C(Nc1ccccn1)C1CCN(S(=O)(=O)c2ccc3c(c2)OCCO3)CC1 | -48.7% (inactive) |
| Cc1cc(C(=O)OC(C)C(=O)NC2CCCCC2C)c(C)o1 (stereo not drawn) | 16.2% (inactive) |
| COc1ccc(NC(=O)c2cc3nc(-c4ccccc4)cc(C)n3n2)cc1OC | -3.33% (inactive) |
| Cc1nnc2sc(-c3ccco3)nn12 | 4.37% (inactive) |
| COc1ccc(-c2ccc(C3[C@@H]4CN(S(=O)(=O)c5cn(C)cn5)C[C@H]3N4)cc2)cc1 (stereo partly drawn) | -4.84% (inactive) |
| COc1cc(OC)cc(C(=O)N[C@H](C(=O)NNC(=O)c2ccc(Br)cc2)C(C)C)c1 | -11.4% (inactive) |
| N/C(=N\OC(=O)c1ccc([N+](=O)[O-])cc1)c1ccccn1 | 68.1% (active) |
| Cn1cnc(S(=O)(=O)N2C[C@@H]3N[C@H](C2)C3c2ccc(-c3ccccc3F)cc2)c1 (stereo partly drawn) | 52.9% [at 25 µM] (active) and 10.8% [at 25 µM] (inactive) |
| Cc1ccc2cccc([N+](=O)[O-])c2n1 | -0.702% (inactive) |
| Cc1ccc(S(=O)(=O)N2CCN(C(=O)COC(=O)CNC(=O)c3ccc(C(C)(C)C)cc3)CC2)c(C)c1 | -31.5% (inactive) |
| COc1ccc(S(=O)(=O)NCCc2c[nH]c3ccccc23)cc1OC | 6.21% (inactive) |
| O=C(Nc1ccc2c(c1)OCCO2)c1ccncc1 | -42.5% (inactive) |

| Compound | inhibition |
| --- | --- |
| O=C(NC1CC1)c1ccc(-c2ccccc2)cc1 | -88.4% (inactive) |
| COc1ccc(C#Cc2ccc([C@@H]3[C@@H](CO)N4CCCCN(C(=O)c5ccncc5)C[C@@H]34)cc2)cc1 | -18.8% [at 25 µM] (inactive) |
| COc1ccc(C(=O)COC(=O)c2nn(C)c(=O)c3ccccc23)c(OC)c1 | 4.47% (inactive) |
| CCOc1ccc(C(=O)CCN2CCOCC2)cc1 | 3.31% (inactive) |
| C/C=C/c1ccc(C2[C@H]3CNC[C@@H]2N3Cc2cccc(OC)c2)cc1 (stereo partly drawn) | -2.62% (inactive) and -20.4% (active) |
| Cc1cc([N+](=O)[O-])nn1CC(=O)Nc1ccc(Cc2ccncc2)cc1 | -4.38% (inactive) |
| C/C=C/c1ccc(C2[C@H]3CNC[C@@H]2N3Cc2cccc(F)c2)cc1 (stereo partly drawn) | 0.374% (inactive) and -2.51% (inactive) |
| CN(Cc1cccc2ncccc12)C(=O)CC1C(=O)NCCN1Cc1ccc(F)cc1 (stereo not drawn) | -2.82% (inactive) |
| Cc1cnc(NC(=O)c2ccccn2)s1 | 48.8% (active) |
| COC(=O)C1=C(N)Oc2c(oc(CO)cc2=O)C1c1c(F)cccc1Cl (stereo not drawn) | 1.5% (inactive) |
| O=C(NCC1CCCO1)c1cc2c(s1)CCCC2 (stereo not drawn) | -65.3% (inactive) |
| CN(CCOc1ccccc1)C(=O)c1cc(-c2ccco2)nc2ccccc12 | 9.58% (inactive) |
| COc1ccc(NS(=O)(=O)c2ccc(N3CCOCC3)c(NC(=O)/C=C/C(=O)O)c2)cc1 | 2.43% (inactive) |
| Cn1c(-c2ccco2)nc2cc3ccccc3cc21 | 50.6% (active) |
| COc1cc(C(=O)CCc2ccc3c(c2)OCO3)cc(OC)c1OC | 1.79% (inactive) |
| COCC(=O)N1CC2(CN(S(C)(=O)=O)C2)c2c(n(C)c3cc(OC)ccc23)[C@@H]1CO | 2.58% [at 25 µM] (inactive) |
| O=C(Nc1cccc(C(F)(F)F)c1)c1cnccn1 | -0.813% (inactive) |
| COc1ccc(CNC(=O)CN2CCC(n3nnc4cc(F)ccc43)CC2)cc1 | -0.322% (inactive) |
| CC1CCCN(C(=O)c2cc(-c3ccco3)nc3ccccc23)C1 (stereo not drawn) | -1.36% (inactive) |
| O=C(NC1=CC(=O)c2ccccc2C1=O)c1ccccc1 | 97.7% (active) |
| CCC(C)N(C(=O)COC(=O)c1nc(Cl)ccc1Cl)C1CCS(=O)(=O)C1 (stereo not drawn) | 3.49% (inactive) |
| O=C(c1cc(-c2ccco2)nc2ccccc12)N(Cc1nnc(-c2ccc(Cl)cc2)o1)C1CC1 | 50.6% (active) |
| COC(=O)c1sc(NC(=O)COC(=O)C2CCC2)c(C(=O)OC)c1C | 2.99% (inactive) |
| CS(=O)(=O)N1C[C@@H]2C(c3ccccc3)[C@H](C1)N2CC(F)(F)F (stereo partly drawn) | 8.84% (inactive) and 23.5% (inactive) |
| O=C(NCC1CCCO1)c1ccc(S(=O)(=O)Nc2ccc(F)cc2)cc1 (stereo not drawn) | 7.17% (inactive) |
| O=C(C1CCCCC1)N1C[C@@H]2N[C@H](C1)C2c1ccc(-c2cccc(F)c2)cc1 (stereo partly drawn) | 26.1% (inactive) and -22.9% (inactive) |

| Compound | inhibition |
| --- | --- |
| O=C(COC(=O)c1ccc(F)cc1)Nc1ccc2c(c1)OCO2 | -50.8% (inactive) |
| O=C(Nc1nnc(C2CC2)s1)c1ccccn1 | 12.5% (inactive) |
| COC(=O)CCNc1ccc2c(c1)OCCO2 | 49.8% (active) |
| O=C(COc1ccccc1)Nc1ccc(C(=O)N2CCCC2)cc1 | -10.1% (inactive) |
| CC1CCCC(NC(=O)c2cc(S(=O)(=O)N3CCCCC3)ccc2Cl)C1C (stereo not drawn) | 6.89% (inactive) |
| CS(=O)(=O)N1CCN(CC(=O)NC2CCCC2)CC1 | 4.72% (inactive) |
| COc1ccc2c3c(n(C)c2c1)[C@H](CO)N(C(C)=O)CC31CN(Cc2ccc(Cl)cc2)C1 | 68% [at 25 µM] (active) |
| Cc1nnsc1C(=O)N/N=C/c1ccccc1Cl | 25% (inactive) |
| COc1ccc2c(C)cc(SCC(=O)NCC3CCCO3)nc2c1 (stereo not drawn) | 1.77% (inactive) |
| CC(=O)Nc1cccc(C(=O)OCC(=O)c2ccc3c(c2)OCO3)c1 | 90.8% (active) |
| Cc1nc2cc3c(cc2s1)OCO3 | 3.54% (inactive) |
| CC(C)c1nc(-c2ccccn2)no1 | -17.2% (inactive) |
| O=C(Nc1ncccc1O)c1ccc(S(=O)(=O)N2CCCC2)cc1 | -13.1% (inactive) |
| CCC(=O)Nc1nnc(S(=O)(=O)N2CCCc3ccccc32)s1 | 5.48% (inactive) |
| c1ccc(C(=NNc2nc3ccccc3s2)c2ccccn2)cc1 | 72.5% (active) |
| O=C(NC(=O)c1ccccc1)NC(=O)c1ccccc1 | -13.8% (inactive) |
| COc1ccc(NC(=O)N2CCCC(c3nc(-c4ccc(F)cc4)no3)C2)cc1 (stereo not drawn) | -2.8% (inactive) |
| CCOC(=O)COc1nc(C)cc(C(F)(F)F)c1C#N | 7.91% (inactive) |
| CC(OC(=O)C1CC(=O)N(Cc2ccccc2)C1)C(=O)Nc1ccccc1[N+](=O)[O-] (stereo not drawn) | 7.76% (inactive) |
| COc1cccc(NC(=O)COC(=O)c2ccc3ccccc3n2)c1 | -7.67% (inactive) |
| COc1ccc(NC(=O)Nc2ccc3c(c2)C(=O)N([C@@H](C)CO)C[C@H](C)[C@H](CN(C)Cc2ccc(C(F)(F)F)cc2)OCCCC[C@H](C)O3)cc1 | 8.72% (inactive) |
| CN(Cc1ccc2nsnc2c1)Cc1nc(Cc2cccc(F)c2)no1 | 3.82% (inactive) |
| C/C=C/c1ccc(C2[C@H]3CNC[C@@H]2N3CC2CCOCC2)cc1 (stereo partly drawn) | 9.41% (inactive) |
| O=C(Cn1cnc([N+](=O)[O-])n1)NCCc1ccccc1 | -4.08% (inactive) |
| Cc1noc(C)c1S(=O)(=O)Nc1ccc2c(c1)C(=O)N([C@@H](C)CO)C[C@@H](C)[C@H](CN(C)C(=O)Nc1cccc3ccccc13)OCCCC[C@H](C)O2 | 8.4% [at 25 µM] (inactive) |
